From PubChem BioAssay (NCATS)
Inconclusive results are not listed. Activity calls are given as the source filed them. Calls come from the whole dose curve; as a rule, active = well fitted inhibition curve with a large enough effect; inconclusive = small, poorly fitted or top-dose-only effect; inactive = flat fitted curve, though single readings scatter.

Assays:
Assay in all cases: qHTS profiling for inhibitors of Plasmodium falciparum proliferation (AID 504749); note: nearly all actives have a fitted effect of over 60% in size
Conditions in all cases: P. falciparum in erythrocytes, SYBR Green DNA, 72 h; series mostly up to 28.7 µM
[1] = test system: FAB9
Outline: (§1)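 Quantitative HTS: compounds pinned into medium, infected erythrocytes added (0.3% parasitemia, 2.5% hematocrit), 72 h culture at 37 C under 5% CO2. Saponin/Triton lysis with SYBR Green I, overnight RT, then fluorescence read.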

[2] = test system: GB4
Outline: as §1

[3] = test system: HB3
Outline: as §1

[4] = test system: ICS
Outline: as §1

[5] = test system: JCK
Outline: as §1

[6] = test system: N140
Outline: as §1

[7] = test system: P93_24
Outline: as §1

[8] = test system: P94_40
Outline: as §1

[9] = test system: PAD
Outline: as §1

[10] = test system: PC15
Outline: as §1

Measured: Potency
Potency is the fitted concentration of half-maximal effect.

CCCC(=O)O
inactive: all assays above

O=C(NNCNNC(=O)c1ccncc1)c1ccncc1
inactive: all assays above

O=C(O)[C@H]1CN(C/C=C/P(=O)(O)O)CCN1
inactive: all assays above

CCCCCCCCCCCC(=O)OCC(O)CO (stereo unspecified)
inactive: all assays above

CS(=O)(=O)OCC(O)C(O)COS(C)(=O)=O (stereo unspecified)
inactive: all assays above

CC(C)(COP(=O)(O)OP(=O)(O)OC[C@H]1O[C@@H](n2cnc3c(N)ncnc32)[C@H](O)[C@@H]1OP(=O)(O)O)C(O)C(=O)NCCC(=O)NCCS (stereo partly specified)
inactive: all assays above

C=CCCCCCCCCC(=O)OC
inactive: all assays above

C[C@]12CC[C@@H]3c4ccc(OC(=O)c5ccccc5)cc4CC[C@H]3[C@@H]1CC[C@@H]2O
active: [4] 11.2 µM
inactive: all other assays above

CC1(C)S[C@@H]2[C@H](NC(=O)C3(N)CCCCC3)C(=O)N2[C@H]1C(=O)O
inactive: all assays above

CC(C)[C@@H](N)C(=O)O
inactive: all assays above

CCOC(=O)[C@@H](N)CS
inactive: all assays above

O=P(O)(O)OP(=O)(O)OP(=O)(O)O
inactive: all assays above

O=S(=O)(O)CC(S)CS (stereo unspecified)
inactive: all assays above

S=C=Nc1ccc(N=C=S)cc1
inactive: all assays above

Cc1ccc(S(=O)(=O)NCl)cc1
inactive: all assays above

Cc1cc(-c2ccc(N=Nc3ccc4c(S(=O)(=O)O)cc(S(=O)(=O)O)c(N)c4c3O)c(C)c2)ccc1N=Nc1ccc2c(S(=O)(=O)O)cc(S(=O)(=O)O)c(N)c2c1O
inactive: all assays above

O=P(O)(O)OC[C@H](O)CO
inactive: all assays above

CC/C=C\C/C=C\C/C=C\C/C=C\C/C=C\CCCC(=O)O
inactive: all assays above

O=C(O)Cc1cc(I)c(Oc2ccc(O)c(I)c2)c(I)c1
inactive: all assays above

CC(C)Cc1ccc([C@@H](C)C(=O)NS(C)(=O)=O)cc1
inactive: all assays above

C=CC[C@@H]1/C=C(\C)C[C@H](C)C[C@H](OC)[C@H]2O[C@@](O)(C(=O)C(=O)N3CCCC[C@H]3C(=O)O[C@H](/C(C)=C/[C@@H]3CC[C@@H](O)[C@H](OC)C3)[C@H](C)[C@@H](O)CC1=O)[C@H](C)C[C@@H]2OC
active: [1] 2 µM | [2] 3.79 µM | [3] 1 µM | [4] 0.447 µM | [5] 3.98 µM | [6] 0.891 µM | [7] 2 µM | [8] 2 µM | [9] 1.41 µM | [10] 2.24 µM

OCl
inactive: all assays above

O=C(OCc1ccccc1)c1ccc(O)cc1
inactive: all assays above

N[C@H](CC(=O)O)C(=O)O
inactive: all assays above

O=[n+]1ccn([O-])c2ccccc21
inactive: all assays above

O=C(O)COc1ccc(CCNS(=O)(=O)c2ccccc2)s1
inactive: all assays above

O=C(O)/C=C/C(=O)Nc1ccc(S(=O)(=O)Nc2nccs2)cc1
inactive: all assays above

C[C@H](CCC(=O)O)[C@H]1CC[C@H]2[C@@H]3CC[C@@H]4C[C@H](O)CC[C@]4(C)[C@H]3C[C@H](O)[C@]12C
inactive: all assays above

CN(C)C=Nc1c(I)cc(I)c(CCC(=O)O)c1I
inactive: all assays above

CC(=O)Nc1c(I)c(C(=O)O)c(I)c(N(C)C(C)=O)c1I
inactive: all assays above

C/C=C/C=C/C(=O)O
not listed: [7]
inactive: all other assays above

CC(=O)Oc1cccc2c1C(=O)c1c(OC(C)=O)cc(C(=O)O)cc1C2=O
not listed: [6]
inactive: all other assays above

COc1cc(C)c(/C=C/C(C)=C/C=C/C(C)=C/C(=O)O)c(C)c1C
inactive: all assays above

OC/C=C/c1ccccc1
inactive: all assays above

COc1cc(NCCCC(C)N)c2ncccc2c1 (stereo unspecified)
active: [1] 4.47 µM | [2] 2.13 µM | [3] 3.55 µM | [4] 0.891 µM | [6] 5.62 µM | [7] 2.24 µM | [8] 4.47 µM | [9] 0.398 µM | [10] 3.55 µM

O=S(=O)(O)CCCS(=O)(=O)O
inactive: all assays above

CCCCCCCCCCCCOCCCN
inactive: all assays above

CC(C)=CCC/C(C)=C/CC/C(C)=C/CC/C=C(\C)CC/C=C(\C)CCC=C(C)C
active: [1] 1e-05 µM
not listed: [5]
inactive: all other assays above

CC(=O)N=c1sc(S(N)(=O)=O)nn1C
not listed: [7] | [8]
inactive: all other assays above

CC(=O)Nc1ccc(OC(=O)c2ccccc2O)cc1
inactive: all assays above

Cn1cc(NC(=O)c2cc(NC(=O)c3cc(NC=O)cn3C)cn2C)cc1C(=O)NCCC(=N)N
active: [1] 11.2 µM | [2] 7.57 µM | [3] 10 µM | [4] 3.55 µM | [5] 12.6 µM | [6] 5.01 µM | [7] 5.01 µM | [8] 4.47 µM | [9] 5.01 µM | [10] 7.08 µM

O=C1NCCN1c1ncc([N+](=O)[O-])s1
inactive: all assays above

Oc1ccc(Cl)c2c1CCC2
not listed: [4]
inactive: all other assays above

[O]=[Bi][O]C(=O)[O][Bi]=[O]
not listed: [4]
inactive: all other assays above

Oc1cc(O)cc(O)c1
inactive: all assays above

COc1ccc(/C=C/C(=O)OCCC(C)C)cc1
not listed: [6]
inactive: all other assays above
